From PubChem BioAssay AID1117319 (Southern Research Institute, 2015)
Hit rate of the full screen: of about 260,000 compounds, about 1,500 (0.58%) were called active. About 5% were inconclusive and are not listed. Not all results are given here. Measured potencies and affinities stand elsewhere. Values without a mark were called inactive.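 Rule for the calls: active = inhibition above a set limit at one or more doses, reproduced on every date tested; inconclusive = results disagree between test dates, or hit never tested in dose response; inactive = the rest.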

target: Virion infectivity factor (Human immunodeficiency virus type 1 group M subtype B (isolate BH10)) + Virion infectivity factor (Human immunodeficiency virus type 1 group M subtype B (isolate BRU/LAI)) + Virion infectivity factor (Human immunodeficiency virus type 1 group M subtype B (isolate PCV12)) + Virion infectivity factor (Human immunodeficiency virus type 1 group M subtype B (isolate HXB2)) + DNA dC->dU-editing enzyme APOBEC-3G (Homo sapiens) (UniProt P69720+P69721+P69722+P69723+Q9HC16); assay: inhibitors of Vif binding to APOBEC3G peptide, primary screen, biochemical, TR-FRET, GST-Vif 1-94, biotin-A3G peptide, dose response retest (AID 1117319); settings: active compounds read high;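 note: Vif residues 1-94 fused to GST binding biotinylated APOBEC3G peptide 110-148; 0% = full assay without inhibitor and 100% = GST in place of GST-Vif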

First: O=C1N=C(N2CCOCC2)S/C1=C\c1cccs1
Second: NC1=NC(=O)/C(=C/c2cccs2)S1
The inhibition of the first is lower: -6.4% for the first, 10% for the second.

First: Cc1ccccc1-c1ccc(/C=C2/SC(N3CCOCC3)=NC2=O)o1
Second: O=C(c1ccccc1O)N1CCOCC1
The inhibition of the first is higher: 6.07% for the first, -1.64% for the second.

Going from `O=C(CCc1nnc(CCc2ccccc2)o1)N1CCCCC1CCn1cccn1` (stereo not given) to `CCOC(=O)C(C#N)=C1CCN(Cc2ccccc2)CC1`, the inhibition falls from -2.83% to -5.62%.

Compared with `CC(=O)NCCn1c(SCc2ccc(C)cc2C)nc2ccccc2c1=O`, `Cc1ccc(NC(=O)CNc2cccc(C)c2C)c(C)c1` is higher in inhibition: -4.41% for the first, 21.8% for the second.

Going from `COCc1cc(=O)[nH]c(N2CCN(C(=O)c3ccco3)CC2)n1` to `COc1ccccc1C1CCN(C(=O)c2ccccc2)CC1`, the inhibition rises from -8.81% to 6.08%.

Compared with `CCOc1ccc(NC(=O)c2cc3c(=O)n(C)c4ccccc4c3n2C)cc1`, `CN1CCN(S(=O)(=O)c2ccc(NC(=S)NC(=O)c3ccccc3)cc2)CC1` is higher in inhibition: -12% for the first, 0.13% for the second.

Compared with `O=C(CNC(=O)c1cc2ccccc2o1)NCc1cccs1`, `CCc1cccc(C)c1NC(=O)CO/N=C(\C)c1cc2ccccc2o1` is lower in inhibition: 15.4% for the first, -0.14% for the second.

First: Clc1ccc(NCn2cncn2)nc1
Second: COc1ccc(CCNC(=O)Cn2cnc3c(cnn3C(C)(C)C)c2=O)cc1OC
The inhibition of the first is higher: 10.8% for the first, -3.55% for the second.

Compared with `CC(OC(=O)CCC1CCCCC1)C(=O)Nc1ccc(S(N)(=O)=O)cc1` (stereo not given), `Cc1ccc(C(=O)OCC(=O)Nc2ccc(S(N)(=O)=O)cc2)c(O)c1` is lower in inhibition: 6.23% for the first, -10.3% for the second.

Going from `O=C(O)c1cccc(-c2ccccc2)c1O` to `O=C(O)c1cccc2cc(-c3ccccc3)oc(=O)c12`, the inhibition rises from 2.46% to 3%.

Going from `Nc1c(O)ccc2c1C(=O)c1ccccc1C2=O` to `NS(=O)(=O)c1ccc(N=Nc2c(O)ccc3ccccc23)cc1`, the inhibition falls from 10.2% to 9.6%.

Compared with `Cc1oc2c(O)c(O)ccc2c(=O)c1-c1cnn(-c2ccccc2)c1`, `Cc1cc2cc(C(=O)N3CCc4c([nH]c5ccccc45)C3c3ccccn3)ccc2o1` (stereo not given) is lower in inhibition: 28.2% for the first, 10.8% for the second.

Compared with `Cc1ccc(C(=O)NC(=S)Nc2ccc(S(=O)(=O)N3CCN(C)CC3)cc2)cc1`, `Cc1ccc(NC(=O)COC(=O)c2ccc(S(=O)(=O)N3CCCC3)cc2)cc1` is lower in inhibition: 1.48% for the first, -1.07% for the second.

Going from `COc1ccc(CNC(=O)COC(=O)c2c(NC(C)=O)sc(C)c2C)cc1OC` to `COc1ccc(C(=O)Nc2nc3ccc(S(C)(=O)=O)cc3s2)cc1`, the inhibition falls from 1.62% to -53.8%.

First: O=C(O)C1CC(=O)N(c2ccc(OCc3ccc(Cl)cc3Cl)cc2)C1 (stereo not given)
Second: CN1c2ccccc2C(O)=C(C(=S)Nc2ccc(F)c(Cl)c2)S1(=O)=O
The inhibition of the first is higher: 4.2% for the first, -0.79% for the second.

Going from `N#CC(C#N)=c1ccc2c(c1)N1C3=C(CCCC3)CC3CCCCC31N=2` (stereo not given) to `O=C(CCn1c(=S)oc2ccccc21)NC1CCCCCCC1`, the inhibition falls from 20.5% to -0.87%.

Going from `CC(CCc1ccccc1)NC(=O)C1CCN(S(=O)(=O)N2CCOCC2)CC1` (stereo not given) to `O=C(c1ccccc1)c1ccccc1C(=O)N1CCOCC1`, the inhibition rises from -3.69% to 5.31%.

First: O=C(O)c1ccc(-n2nc(C(F)(F)F)c3c2CCCC3)cc1
Second: COC(=O)c1ccc(-n2nc(C(F)(F)F)c3c2-c2ccoc2CC3)cc1
The inhibition of the first is lower: 0.77% for the first, 14.2% for the second.

First: CCCC1CC(C#N)N(N(C)C)C1=C(C#N)C#N (stereo not given)
Second: CCOC(=O)c1csc(NC(=O)CN2CCOCC2)n1
The inhibition of the first is higher: -4.37% for the first, -8.71% for the second.

Compared with `Cc1ccc(NC(=S)C2=C(O)c3sccc3N(C)S2(=O)=O)cc1`, `Cc1cc(C)nc(NS(=O)(=O)c2ccc(N/C=C/C(=O)c3ccc(Cl)c(Cl)c3)cc2)n1` is higher in inhibition: 10.2% for the first, 32.2% for the second.

First: CC(C)n1ncc2c(C(=O)NCCc3ccc(S(N)(=O)=O)cc3)cc(C3CC3)nc21
Second: Nc1nc(N)c(N=Nc2ccc(S(N)(=O)=O)cc2)c(=O)[nH]1
The inhibition of the first is lower: 1.54% for the first, 1.9% for the second.

Compared with `CN(C)c1ccc(N=Nc2ccc(S(N)(=O)=O)cc2)cc1`, `Cc1c(C#N)c(O)[nH]c(=O)c1N=Nc1ccc(S(N)(=O)=O)cc1` is lower in inhibition: 5.84% for the first, 3.16% for the second.

First: Cc1cccc(N2CCN(Cc3nc(-c4cccc(Oc5ccccc5)c4)oc3C)CC2)n1
Second: CC(=O)N1c2ccc(Cl)cc2C2C=CCC2C1c1cccc2ccccc12 (stereo not given)
The inhibition of the first is lower: 3.4% for the first, 19.4% for the second.

Going from `CCN(CC)S(=O)(=O)c1cccc(NC(=O)C2SC(=Nc3ccc(C)cc3C)C(C(=O)NCC3CCCO3)=C2N)c1` (stereo not given) to `Cc1ccc(C)c(NC(=O)C2CC=CCC2C(=O)O)c1` (stereo not given), the inhibition falls from 2.72% to -2.09%.

Going from `O=C(O)C1C=CC(C(=O)O)c2ccccc21` (stereo not given) to `COc1cccc(C2Nc3c(F)cc(Br)cc3C3C=CCC32)c1OC` (stereo not given), the inhibition rises from -4.89% to 5.44%.
